Laboratory results from PubChem BioAssay AID1159580 (chemical genetic matrix, 2015).
Out of some 5,500 compounds screened, about 2,000 (36%) were called active. Not shown: some 18% with an inconclusive outcome. Cut-off read from the data, not from the text of the source: active = normalized growth mostly below about 0.91 (no sharp cut-off); inconclusive = no clear call, values can overlap the other calls; inactive = mostly above about 0.92. The list shows a part of the results.

Test: chemical genetic growth profiling, strain panel (AID 1159580);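 note: tested at 20 µM; growth read once vehicle control cultures reached saturation at 30 °C; 1 = growth at the plate median or of vehicle wells; lower values mean less growth of the strain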
Conditions: growth OD

Measured: normalized growth

CCC(=O)c1c(C)c(C)c(C)c(C)c1C
inactive: S. cerevisiae deletion strains, locus YAL013W, strain DEP1, hits give low values 0.985 | S. cerevisiae deletion strains, locus YBR229C, strain ROT2, hits give low values 0.992 | S. cerevisiae deletion strains, locus YCL061C, strain MRC1, hits give low values 0.988 | S. cerevisiae deletion strains, locus YDL101C, strain DUN1, hits give low values 0.99 | S. cerevisiae deletion strains, locus YDL134C, strain PPH21, hits give low values 0.984 | S. cerevisiae deletion strains, locus YDR150W, strain NUM1, hits give low values 1.01 | S. cerevisiae deletion strains, locus YEL061C, strain CIN8, hits give low values 0.975 | S. cerevisiae deletion strains, locus YGR078C, strain PAC10, hits give low values 1 | S. cerevisiae deletion strains, locus YHR030C, strain SLT2, hits give low values 0.95 | S. cerevisiae deletion strains, locus YHR087W, strain rtc3, hits give low values 0.959 | S. cerevisiae deletion strains, locus YJL187C, strain SWE1, hits give low values 0.995 | S. cerevisiae deletion strains, locus YJR043C, strain POL32, hits give low values 0.983 | S. cerevisiae deletion strains, locus YJR075W, strain HOC1, hits give low values 0.948 | S. cerevisiae deletion strains, locus YKL190W, strain CNB1, hits give low values 0.983 | S. cerevisiae deletion strains, locus YLR039C, strain RIC1, hits give low values 1.1 | S. cerevisiae deletion strains, locus YLR058C, strain SHM2 (second series), hits give low values 0.967 | S. cerevisiae deletion strains, locus YLR085C, strain ARP6, hits give low values 1.01 | S. cerevisiae deletion strains, locus YLR262C, strain YPT6, hits give low values 1.06 | S. cerevisiae deletion strains, locus YML094W, strain GIM5, hits give low values 0.977 | S. cerevisiae deletion strains, locus YMR219W, strain ESC1, hits give low values 0.986 | S. cerevisiae deletion strains, locus YMR263W, strain SAP30, hits give low values 0.977 | S. cerevisiae deletion strains, locus YNL153C, strain GIM3, hits give low values 0.982 | S. cerevisiae deletion strains, locus YNL298W, strain CLA4 (second series), hits give low values 0.966 | S. cerevisiae deletion strains, locus YNL322C, strain KRE1, hits give low values 0.997 | S. cerevisiae deletion strains, locus YNR030W, strain Alg12, hits give low values 0.954 | S. cerevisiae deletion strains, locus YOL006C, strain TOP1, hits give low values 1.01 | S. cerevisiae deletion strains, locus YPL055C, strain LGE1, hits give low values 0.971 | S. cerevisiae deletion strains, locus YPL241C, strain CIN2, hits give low values 0.986 | S. cerevisiae deletion strains, locus YPR135W, strain CTF4, hits give low values 0.976 | S. cerevisiae strains, strain wild type, hits give low values 0.988
